Screening results: PubChem, National Center for Advancing Translational Sciences (NCATS)
LT uptake inh = blocks cellular internalization of anthrax lethal toxin | Potency, µM (top dose mostly 40 µM), for the others: at the top dose activity change, negative = inhibition, usual class: inhibitors | AID 912 | Cells, anthrax lethal toxin internalization, FRET ratio (460/530) | hit rate 0.67% among 70,000; further: on the % scale 0 is the no-effect control and ±100 the full control effect; nearly all actives have a fitted effect of over 50% in size
AmpC inh no det = blocks E. coli AmpC beta-lactamase in absence of detergent; hit rate 1.8% among 71,000; AID 585; AmpC nitrocefin hydrolysis, absorbance 480 nm, no detergent; P00811; Potency, µM (series often up to 28.7 µM), without a hit: at the highest dose activity change, negative = inhibition; further: % of control where 0% means no effect
Target sequence (P00811 whole entry, looked up): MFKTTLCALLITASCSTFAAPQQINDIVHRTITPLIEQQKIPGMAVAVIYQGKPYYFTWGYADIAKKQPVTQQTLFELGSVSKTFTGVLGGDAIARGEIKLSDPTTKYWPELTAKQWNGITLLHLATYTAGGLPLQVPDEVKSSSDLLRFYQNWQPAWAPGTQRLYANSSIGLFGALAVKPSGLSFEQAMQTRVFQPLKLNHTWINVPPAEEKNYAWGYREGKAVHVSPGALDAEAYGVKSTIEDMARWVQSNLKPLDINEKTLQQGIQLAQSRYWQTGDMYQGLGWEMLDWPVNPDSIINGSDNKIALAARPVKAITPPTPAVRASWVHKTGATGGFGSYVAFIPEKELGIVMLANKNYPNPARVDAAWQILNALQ
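AmpC in 20 mM phosphate buffer pH 7.0 was preincubated 15 min at room temperature with compounds. Nitrocefin (800 uM stock) was then added and hydrolysis followed at 480 nm every 20 s for 4 min.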
AmpC inh det = AmpC beta-lactamase inhibition, detergent assay; purified AmpC, nitrocefin hydrolysis with detergent; Potency, µM (series often up to 28.7 µM), inactives show at the highest dose activity change, negative = inhibition; hit rate 0.09% among 71,000; P00811; active means well fitted curve in the direction sought with a large enough effect; inconclusive means small, poorly fitted or top-dose-only effect; further: on the % scale 0 is the no-effect control and ±100 the full control effect
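E. coli AmpC (5.3 nM) in 20 mM phosphate pH 7.0 with 0.01% Triton X-100, preincubated 15 min RT with compound; nitrocefin (2 uL of 800 uM stock) hydrolysis followed by 480 nm absorbance every 20 s over 4 min.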
SmPrx2 inh = blocks S. mansoni peroxiredoxin 2 enzymatic activity. S. mansoni Prx2 activity coupled to TGR/GSH (TGR is thioredoxin glutathione reductase), NADPH fluorescence loss, qHTS. Potency, µM. hit rate 0.07% among 65,000
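Prx2 activity was followed as the loss of NADPH fluorescence (ex 365/em 450 nm), read every 30 sec for 8 min after H2O2 start. The enzyme mix (50 nM Prx2, 25 nM TGR, GSH, NADPH; pH 7.4 phosphate buffer) was incubated with compound for 15 min at room temperature first.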
An asterisk follows results filed as active; ? = inconclusive; nt = no result shown; [ ] = remark or other dose. An excerpt weighted towards active compounds, which were near 2.4% of everything screened. Unless noted, the call rests on the fitted dose curve. Potency means the concentration at half of the fitted maximal effect.

SMILES	LT uptake inh	AmpC inh no det	AmpC inh det	SmPrx2 inh
C[C@@H]1O[C@H](OC2[C@@H](O)[C@H](O)C(O)[C@H](O)[C@H]2O)[C@@H](N)C[C@@H]1N=C(N)C(=O)O (some centres not stated)	0%[8 µM]	1%[5.75 µM]	-2%[5.75 µM]	>57
C[C@@H]1CC[C@@]2(OC1)O[C@H]1[C@@H](O)[C@H]3[C@@H]4CC[C@H]5C[C@@H](O[C@@H]6O[C@H](CO)[C@H](O[C@@H]7O[C@H](CO)[C@@H](O)[C@H](O[C@@H]8OC[C@@H](O)[C@H](O)[C@H]8O)[C@H]7O[C@@H]7O[C@H](CO)[C@@H](O)[C@H](O[C@@H]8O[C@H](CO)[C@@H](O)[C@H](O)[C@H]8O)[C@H]7O)[C@H](O)[C@H]6O)[C@H](O)C[C@]5(C)[C@H]4CC[C@]3(C)[C@H]1[C@@H]2C	?	143%	8%	nt
COc1cc(OC)cc([C@H](CNc2ncnc3c2ncn3[C@@H]2O[C@@H](CO)[C@H](O)[C@@H]2O)c2ccccc2C)c1	-5%	156%	-4%	>57
Cc1ccc(S(=O)(=O)Nc2ccc3nc(N)sc3c2)cc1	-21%	10µM*	2%	>57
Cc1oc(-c2cccs2)nc1CS(=O)CC(=O)NCCc1ccccc1 (configuration not stated)	-15%	10%	7%	>57
O=c1c(-c2ccc(Cl)cc2)coc2c(CN3CCOCC3)c(O)ccc12	6.3µM*	-5%	9%	nt
CCOc1ccccc1-n1nnnc1SCC(=O)Nc1cc2oc3ccccc3c2cc1OC	?	6.3µM*	-3%	>57
O=C(c1[nH]o[n+](=O)c1C(=O)c1csc2ccccc12)c1csc2ccccc12	?	-11%[5.75 µM]	-6%[5.75 µM]	nt
Cc1ccccc1CNc1nc(N)n(-c2ccccc2)n1	-6%	4µM*[single pt active]	6%	>57
C=CCN1C[C@@H](C)N([C@H](c2ccc(C(=O)N(CC)CC)cc2)c2cccc(OC)c2)C[C@H]1C	?	22%	-1%	>57
Clc1cccc(-c2nc(-c3ccccn3)no2)c1	-4%	11%	-1%	>57
Cc1nnc(NC(=O)NC(C)N2C(=O)C3C4C=CC(C4)C3C2=O)s1 (configuration not stated)	-7%	-12%	-5%	>57
Cc1cc(C(=O)CSc2nnc(-c3ccco3)o2)c(C)n1Cc1ccco1	-6%	28%	-3%	>57
CC[C@H](CO)NC(=O)[C@@H]1C=C2c3cccc4[nH]cc(c34)C[C@@H]2N(C)C1	?	-8%	-3%	>57
Cc1cc2nc([C@H](C)C(=O)c3ccc(Cl)cc3)c(=O)[nH]c2cc1C	-3%[8 µM]	-7%[5.75 µM]	-5%[5.75 µM]	>57
Cc1sc2ncnc(Sc3nnnn3-c3ccccc3)c2c1C	-2%	7%	-2%	>57
CCOC(=O)N1CCN(c2c(N3CCN(c4ccccn4)CC3)c(=O)c2=O)CC1	-10%	4µM*[single pt active]	13%	>57
COc1ccc(Cn2c(=O)[nH]c3cc(C(=O)NCCCN4CCCCC4)ccc3c2=O)cc1	6%	24%	2%	>57
CC(NC(=O)CCNS(=O)(=O)c1ccc2c(c1)c(=O)n(C)c(=O)n2C)c1ccccc1 (configuration not stated)	-22%	9%	4%	>57
CCn1cc(C(=O)NCc2ccc(Cl)cc2)c(=O)c2cc(S(=O)(=O)N3CCOCC3)ccc21	-17%	4µM*[single pt active]	14%	>57
CCOc1ccc2[nH]c(C)c(CN3CCN(CC)CC3)c(=O)c2c1	-18%	-14%	6%	>57
CCN(CC)C(=O)N[C@@H]1C=C2c3cccc4[nH]cc(c34)C[C@@H]2N(C)C1	-15%	15%	-2%	>57
CCC(=O)N1CCN(c2ccc(NC(=O)c3cc4ccccc4o3)cc2Cl)CC1	10µM*	109%	-5%	>57
CCC(C)O (configuration not stated)	-4%	-8%	11%	nt
CCOC(=O)c1c(-c2ccccc2)c(C(C)=O)c(=O)n(C)c1C	3%	4µM*[single pt active]	8%	>57
SMILES	LT uptake inh	AmpC inh no det	AmpC inh det	SmPrx2 inh
Cc1nc2ccccc2c2oc(C(=O)Nc3ccc4c(c3)OCCO4)cc12	0.79µM*	-1%	1%	>57
COc1ccccc1S(=O)Cc1ccc(C(=O)NC2CCCC2)o1 (configuration not stated)	-19%	4µM*[single pt active]	11%	>57
COc1ccc(OC)c(Nc2nc(-c3cccs3)cs2)c1	?	4%	13%	>57
CCCn1c(-c2ccc(F)cc2)nc2c(NC(C)CCCN(CC)CC)nc(C)nc21 (configuration not stated)	-3%	48%	12%	nt
CCC[C@@H]1C[C@@]1(CCC)C(NP(=O)(c1ccccc1)c1ccccc1)c1ccc(Cl)cc1 (some centres not stated)	-1%	38%	2%	>57
Cc1c([C@@H](C)[C@H]2NC[C@H](C)C[C@@H]2O)ccc2c1C[C@@H]1[C@H]2CC=C2C[C@@H](O)CC[C@@]21C	8%[8 µM]	-2%[5.75 µM]	-2%[5.75 µM]	>57
CCCC/C=C/C(NC(=O)c1ccccc1)c1ccccc1 (configuration not stated)	?	-13%	-2%	>57
Cc1nnc(NC(=O)CCCCCN2C(=O)C3C4C=CC(C4)C3C2=O)s1 (configuration not stated)	1%	4µM*[single pt active]	8%	nt
CC(=O)Nc1nc(-c2ccc(Br)s2)cs1	-2%	13µM*	13%	>57
CC1(NC[C@@H](O)COc2cccc3[nH]ccc23)CCC(C(C)(C)NC(=O)CBr)CC1 (some centres not stated)	3%	-1%	-2%	>57
CCOc1ccc(-n2c(Cc3cc(=O)[nH]c(=O)[nH]3)nnc2SCc2cccnc2)cc1	-8%	4µM*[single pt active]	12%	>57
O=c1c(O)c(-c2cc(O)c(O)c(O)c2)oc2cc(O)cc(O)c12	?	10µM*	-2%	>57
CCCCn1c(=S)[nH]c2c(oc3ccc(Cl)cc32)c1=O	22%	6.3µM*	1%	>57
CC(=O)N1CCN(c2ccc(NCc3ccc(C)s3)cc2)CC1	-7%	4µM*[single pt active]	14%	>57
O=C(Nc1ccc(S(=O)(=O)N2CCCCCC2)cc1)c1ccc(Br)o1	1.6µM*	-11%	8%	>57
O=C(NCCN1CCCC1)C1(S(=O)(=O)c2ccc(Cl)cc2)CC1	-1%	-4%	-4%	>57
Cn1nc(CC(=O)NC2CCCCCC2)c2ccccc2c1=O	?	3.2µM*[single pt active]	11%	>57
CC[C@H]1C(=O)OC[C@@H]1Cc1cncn1C	-8%	-9%	-1%	>57
COC(=O)CC[C@@H](C)[C@@H]1CC[C@@H]2[C@@H]3CC[C@H]4C[C@@H](O)CC[C@@]4(C)[C@@H]3CC[C@]21C	2%[8 µM]	2%[5.75 µM]	-3%[5.75 µM]	>57
C[C@@H](Cc1ccccc1)Nc1ncnc2c1ncn2[C@@H]1O[C@@H](CO)[C@H](O)[C@@H]1O	11%	4%	15%	>57
Oc1ccccc1-c1cc(-c2ccc3c(c2)OCCO3)n[nH]1	20µM*	-6%	12%	>57
CC1CCCCC1NC(=O)CC1Oc2ccccc2NC1=O (configuration not stated)	-8%	4µM*[single pt active]	15%	>57
Cc1c(C)c2cc(Cl)c(O)c(CN(C)C)c2oc1=O	11%	-1%	0%	nt
COc1ccccc1S(=O)(=O)Cc1ccc(C(=O)NCCN2CCCC2)o1	-1%	2%	0%	>57
